aSyn UTR inh = 5' untranslated region of α-synuclein, MLPCN primary screen | hit rate 0.82% among 300,000 | inhibition, % (tested at 7.5 µM) | alpha-synuclein 5'UTR reporter, inhibitor activity; in the data active = inhibition above about 60%; inconclusive = no clear call, values can overlap the other calls;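 note: H4 neuroglioblastoma cells stably carrying SNCA 5'UTR luciferase fusion; 0% = DMSO wells and 100% = positive control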
Ba/F3 V617F tox = loss of viability in JAK2V617F-driven Ba/F3 cells | Ba/F3 EpoR-JAK2V617F viability, ATP luminescence | inhibition, % at 5.6 µM | hit rate 1.1% among 220,000;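 active = inhibition above the campaign mean plus 3 SD over all tested compounds, cut at about 24% in these data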;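 note: cytokine-independent growth of Ba/F3 cells driven by EpoR plus mutant JAK2; 0% = DMSO-treated cells and 100% = JAK inhibitor I control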
IEC-6 tox = kills IEC-6 intestinal cells in KLF5 counter-screen | hit rate 0.78% among 290,000 | inhibition, % at 5 µM | AID 1825 | IEC-6 cytotoxicity, luminescence viability;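 note: 0% = plate median of test compound wells and 100% = cytotoxic reference compound wells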
APP 5UTR inh = APP translation inhibition; SH-SY5Y APP 5'UTR-luciferase reporter, luminescence; inhibition, % at 2 µM; hit rate 0.82% among 190,000;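 active = inhibition above a set limit, derived from the sample mean plus 3 SD, cut at about 45% in these data; inconclusive = one replicate passes the limit while the other fails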
BaF3 tox = counter-screen for JAK2V617F inhibitors: parental Ba/F3 viability inhibitors | inhibition, % at 5.6 µM | AID 1486 | hit rate 1.1% among 220,000 | CellTiter-Glo ATP luminescence;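 active = inhibition above a per-campaign cutoff, the mean inhibition of all tested compounds plus 3 SD, cut at about 27% in these data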;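 note: 0% = DMSO wells and 100% = JAK Inhibitor I control wells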
KLF5 inhibitor = kruppel-like factor 5 inhibition. inhibition, % at 5 µM. DLD-1 KLF5 promoter-luciferase reporter, luminescence. hit rate 0.23% among 290,000;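 active = inhibition above a per-plate limit of that plate's mean compound inhibition plus 3 SD, cut at about 60% in these data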;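 note: 0% = DMSO wells and 100% = LY294002 at 200 µM; higher means less KLF5 promoter-driven luciferase light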
IEC-6 cytotox cf = confirmation of cytotoxic compounds in rat IEC-6 intestinal epithelial cells; hit rate 63% among 1,900; shares compounds with IEC-6 tox; IEC-6 rat intestinal epithelial viability, luminescence; inhibition, % at 5 µM;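 note: 0% = vehicle and 100% = reference cytotoxic drug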
* marks the source's active call; other numbers are inactive results; ? = inconclusive; · = no result shown. Shown are actives, neighbours in structure and some others; about 2.2% of the full set was active somewhere. Cut-off read from the data, not from the text of the source, unless noted: active = inhibition above about 22%; inactive = the rest.

SMILES	aSyn UTR inh	Ba/F3 V617F tox	IEC-6 tox	APP 5UTR inh	BaF3 tox	KLF5 inhibitor	IEC-6 cytotox cf
COCc1ccc(CN2CCCC(C(=O)Nc3ccc(-c4cccc(OC)c4)cc3)C2)o1 (configuration not stated)	8	·	5	·	·	-58	·
CCn1ncc([N+](=O)[O-])c1C(=O)Nc1ccc(C)c(C)c1	7	·	-3	·	·	-76	·
Nc1cc2nn(-c3ccccc3)nc2cc1Cl	-157	-1	102*	-199	0	-92	46*
Cc1cccc(C(=O)N2CCN(CCNC(=O)C(=O)Nc3ccc(F)cc3)CC2)c1	-8	·	1	·	·	-9	·
CC(Oc1ccc(Br)cc1)C(=O)Nc1nc(-c2ccccn2)cs1 (configuration not stated)	45	·	50*	·	·	21	24*
N=c1ccn2c(n1)OC1C(O)C(CO)OC12 (configuration not stated)	112*	75*	92*	·	80*	24	72*
Nc1ccc(N=Nc2ccccc2)c2cccnc12	-57	·	33*	·	·	-30	34*
CC(=O)/C(C#N)=C1\NC(=O)C(Cc2ccccc2Cl)S1 (configuration not stated)	-48	4	78*	4	5	21	60*
O=C(Nc1ccc2c(c1)OCCO2)C(=O)c1c[nH]c2ccccc12	14	·	66*	·	·	38	46*
CC(C)c1ccc(NC(=O)CCc2ccccc2)cc1	-389	·	29*	·	·	-64	52*
O=C(Nc1ccc(S(=O)(=O)N2CCOCC2)cc1)c1cc(-c2cc(Cl)ccc2O)n[nH]1	34	77*	36*	·	60*	42	5
N#CC1CC(c2ccccc2)Nc2cc(Cl)ccc2N1 (configuration not stated)	-331	2	40*	·	-1	-64	21
CCC(=O)OCC(=O)N=c1sccn1Cc1ccc(C)cc1	-18	·	-5	·	·	-31	·
CC(/C=N/NC(=O)c1cccc(F)c1)=C\c1ccccc1	-254	·	28*	·	·	-48	6
CCOc1cc(N2CCOCC2)c(OCC)cc1NS(=O)(=O)c1ccc(Cl)s1	5	17	57*	26	55*	21	58*
CC(C)(C)c1ccc(Cn2c(=O)cnc3ccccc32)cc1	-37	·	24*	·	·	19	8
Cn1cc([N+](=O)[O-])c(C(=O)Nc2ccc(C(=O)N3CCCCC3)cc2)n1	-5	6	0	21	14	-8	·
COc1ccc(/C=N/NC(=O)c2[nH]c3ccc(Cl)cc3c2-c2ccccc2)c(C(=O)O)c1OC	0	·	88*	·	·	-9	12
CC(=O)CC1OC(=O)C(Br)=C1NCc1ccccc1 (configuration not stated)	1	75*	34*	71*	28*	-28	9
CC(C)CC(=O)NC(c1ccccc1Cl)c1c(O)ccc2ccccc12 (configuration not stated)	-21	2	-7	-2	7	-24	·
O=C(NCC1CCCO1)c1cc(-c2ccc(F)cc2)no1 (configuration not stated)	-264	·	-5	·	·	-91	·
O=C(Nc1cccs1)Nc1ccccc1Cl	-71	-1	8	-26	3	-21	·
COc1cc(CN2CCc3ccccc3C2)ccc1O	-39	97*	30*	·	103*	19	16
O=C(O)c1cccc(Nc2nc(-c3cc4ccccc4oc3=O)cs2)c1	-98	·	-4	·	·	-68	·
CC(=O)Nc1cccc(NC(=O)Nc2cccc(Cl)c2C)c1	12	-1	-4	1	7	-36	·
SMILES	aSyn UTR inh	Ba/F3 V617F tox	IEC-6 tox	APP 5UTR inh	BaF3 tox	KLF5 inhibitor	IEC-6 cytotox cf
COc1cccc(/C=N/NC(N)=S)c1OCc1ccccc1Cl	23	3	1	20	0	-23	·
CN(C)S(=O)(=O)N1CCc2ccc(NC(=O)c3ccc(C(F)(F)F)cc3)cc2C1	-53	·	3	·	·	-56	·
Nc1ccn([C@@H]2O[C@H](CO)[C@@H](O)[C@@H]2O)c(=O)n1	81*	74*	90*	83*	80*	16	76*
COc1ccc(NC(=O)c2cccnc2)c([N+](=O)[O-])c1	-7	66*	46*	21	60*	18	30*
Oc1ccc(F)c2cccnc12	-21	1	2	-8	2	10	·
Cc1[nH]n(-c2ccccc2)c(=O)c1/C=N/NC(=O)c1ccc(O)cc1O	-12	·	-2	·	·	-64	·
NC(=O)N/N=C\c1cc(Br)ccc1O	17	-4	2	-3	3	-3	·
CCc1cccc(C)c1NC(=O)Nc1c(Br)cnn1C	6	·	-1	·	·	-26	·
CCOC(=O)CSC1=C(C#N)C(c2ccc(C)s2)CC(=O)N1 (configuration not stated)	41	81*	75*	91*	77*	53	53*
NC(N)=N/N=C/c1ccc(Br)cc1	-8	10	26*	28	34*	10	56*
COc1ccc(C(=O)c2ccc(N(C)C)cc2)c2ccccc12	74*	77*	78*	92*	78*	60	58*
CC(=O)NC(c1ccc(Cl)cc1Cl)c1ccc2cccnc2c1O (configuration not stated)	86*	·	49*	·	·	59	73*
COc1ccc2[nH]c(-c3cccc(F)c3)cc(=O)c2c1	63*	76*	75*	93*	74*	60	60*
COc1ccccc1-c1cc(C(=O)NC2CCN(C)CC2)c2ccc(Cl)c(C)c2n1	101*	·	30*	·	·	-20	-3
CC(=O)C(C(c1ccccc1)c1c[nH]c2ccccc12)[N+](=O)[O-] (configuration not stated)	-30	·	32*	·	·	22	21
COc1ccc(OCC(=O)Nc2ccccc2-c2ccccc2)cc1	21	4	28*	11	7	10	15
Cc1ccc(C(=O)NN=C2CCCC2)cc1C	8	·	·	·	·	·	·
CC1(c2ccc([N+](=O)[O-])cc2)Nc2ccccc2S1 (configuration not stated)	-83	·	1	·	·	-23	·
COc1ccc(C)cc1NC(=O)CSc1ccc(-c2ccco2)nn1	-4	·	8	·	·	-20	·
Cc1ccc(C#N)c(SCc2ccccc2F)n1	22	-2	3	·	2	-3	·
COc1ccc(Nc2nc(-c3sc(C)nc3C)cs2)c(OC)c1	-124	·	60*	·	·	12	40*
CC(C)c1ccc(NC2CCCN(C(=O)c3ccoc3)C2)cc1 (configuration not stated)	-23	·	2	·	·	-20	·
COc1ccc(-n2c(-c3ccc(Br)cc3)n[nH]c2=S)cc1	22	·	-3	·	·	-3	·
Cc1cccc([C@@H]2[C@@H]3C(=O)N(Cc4ccccc4)C(=O)[C@@H]3[C@]3(Cc4ccc(Cl)cc4)C(=O)N(c4ccc(Br)cc4)C(=O)N23)c1	3	·	0	·	·	-5	·
COc1ccc(C(=O)c2ccc(Cl)c([N+](=O)[O-])c2)cc1	39	91*	66*	95*	91*	-30	73*

High-throughput results (PubChem BioAssay)
